Structures are written as SMILES. The source made the active and inactive calls.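 The calls were made as follows: active = compounds whose dose series gives a full or clear partial fitted curve of increased nuclear translocation; inconclusive = weak partial curve or effect only at the top dose; inactive = no dose-dependent translocation response.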 A value given as a limit tells only on which side of the number the result lay.
Potency is read from the fitted curve at half-maximal effect.

For the assay, the target named is Glucocorticoid receptor (Homo sapiens) (UniProt P04150). Description: GR-GFP Redistribution (AID 450). As to conditions: U2OS GR-GFP nuclear translocation, laser cytometry, 2 h. The source says: NIH Molecular Libraries Screening Centers Network [MLSCN]
Glucocorticoid receptor (Homo sapiens), sequence (P04150 whole entry, looked up): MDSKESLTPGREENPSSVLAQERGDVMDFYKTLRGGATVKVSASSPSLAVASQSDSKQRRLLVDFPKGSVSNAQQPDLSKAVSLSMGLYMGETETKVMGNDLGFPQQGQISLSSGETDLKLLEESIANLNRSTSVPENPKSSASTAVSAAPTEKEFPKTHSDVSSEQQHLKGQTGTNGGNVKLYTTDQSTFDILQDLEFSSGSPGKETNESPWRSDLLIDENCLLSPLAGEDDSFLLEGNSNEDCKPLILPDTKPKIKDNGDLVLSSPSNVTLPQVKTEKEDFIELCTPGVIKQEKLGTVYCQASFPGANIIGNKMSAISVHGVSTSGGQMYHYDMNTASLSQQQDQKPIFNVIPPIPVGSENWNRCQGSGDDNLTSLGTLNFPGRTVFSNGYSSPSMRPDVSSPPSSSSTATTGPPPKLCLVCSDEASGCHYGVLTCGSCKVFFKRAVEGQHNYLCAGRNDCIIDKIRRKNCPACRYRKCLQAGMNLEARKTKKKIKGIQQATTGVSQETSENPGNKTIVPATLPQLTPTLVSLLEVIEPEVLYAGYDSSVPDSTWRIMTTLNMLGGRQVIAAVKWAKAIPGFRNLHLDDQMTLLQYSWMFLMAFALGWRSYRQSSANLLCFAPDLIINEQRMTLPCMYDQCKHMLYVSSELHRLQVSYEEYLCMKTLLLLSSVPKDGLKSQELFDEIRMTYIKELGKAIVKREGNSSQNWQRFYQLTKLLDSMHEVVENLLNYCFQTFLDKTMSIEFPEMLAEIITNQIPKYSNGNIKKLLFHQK
NIH Chemical Genomics Center [NCGC]
The glucocorticoid receptor (GR) Redistribution assay (BioImage) enables the visualization of GR cytoplasmic to nuclear translocation by the use of a GR-GFP fusion. GR is normally cytosolic, however ligands such as dexamethasone, cause nuclear translocation where the protein binds to response elements and interacts with various co-factors to modulate transcription. Because both functional agonists and antagonists can induce nuclear translocation, this assay can detect ligands regardless of their effects on gene expression. GR-GFP expressing U20S cells were used here. Dexamethasone was the positive control for translocation and data normalization. Detection of nuclear translocation was performed in 1536-well plates using the Acumen laser scanning plate cytometer (TTP LabTech). Validation of this assay and a detailed protocol have been described.
NCGC Assay Protocol Summary:
GR-GFP U2OS cells were maintained in DMEM with Glutamax and high glucose, 1% v/v penicillin-streptomycin, and 0.5 mg/mL Geneticin. For cell culture, 10% […] fetal bovine serum (FBS) was used (Invitrogen #26140-079). For cell plating 10% dextran, charcoal-stripped FBS (Hyclone SH30068.03) was used. U2OS cells were trypsin treated, suspended in medium, and passed through a 40 um basket filter. The cells were seeded at 600 cells/5 uL/well into clear-bottom black sided 1536-well plates and incubated for approximately 20 hrs, 37degC, 5%, CO2 in a tissue culture incubator. Twenty-three nL of compound was delivered by pin tool and the plates were incubated as above for 2 hrs. The compounds were tested as a 7-point titration ranging from 46 uM to 0.6 nM. The cells were fixed using the Kalypsys Washer/Dispenser station. The fixing protocol involved aspiration of the cell media, addition of 6 uL/well of PBS, aspiration of PBS, addition of 5uL/well of 100% methanol, aspiration of methanol, and addition of 3 uL/well PBS with 1.5 uM propidium iodide (PI). The plates were read by the Acumen Explorer using a 1 x 8 um scan of the whole well area. PI fluorescence triggered the collection of PI and GFP signals. A nuclei population was defined by a 10 to 100 um width and depth filter that eliminated small and large fluorescent particles. Two subpopulations of nuclei were then defined by peak intensity of GFP fluorescence to obtain translocated and untranslocated objects. The number of translocated objects was used for data normalization.
Keywords: NIH Roadmap, MLSCN, MLI, MLSMR, sOGT, qHTS, NCGC
On to `O=C(CN1CCN(CCO)CC1)Nc1ccc(Cl)cc1C(=O)c1ccccc1`, for which the Potency was > 20.6 µM (inactive).

For the molecule `C=CCn1c(O)c(C=Nc2ccc(N(CC)CC)cc2)c(=O)[nH]c1=O`, the Potency was > 20.6 µM (inactive).

`C=CCN1C[C@@H](C)N([C@H](c2ccc(C(=O)N(CC)CC)cc2)c2cccc(OC)c2)C[C@H]1C`: the Potency was > 46 µM (inactive).

With `Cc1c(N=Cc2c(O)n(CCc3ccc(F)cc3)c(=O)[nH]c2=O)c(=O)n(-c2ccccc2)n1C`, the Potency is > 20.6 µM (inactive).

With `CCOC(=O)C1=C(C)OC(N)=C(C(=O)OCC)[C@@]12C(=O)N(CC(N)=O)c1ccccc12`, the Potency was > 20.6 µM (inactive).

As to `C=CCOC(=O)C1=C(C)OC(N)=C(C#N)[C@@]12C(=O)N(CC(N)=O)c1ccccc12`, the Potency was > 20.6 µM (inactive).

On to `COc1ccc2c(c1)[C@]13CCCC[C@@H]1[C@H](C2)N(C)CC3`, for which the Potency is > 46 µM (inactive).

`CCOCCN1CCC(OC(C)=O)C(C)C1` (stereo not given): the Potency is > 20.6 µM (inactive).

With `CN(C)CCOC(=O)c1cn(Cc2ccccc2)c2ccccc12`, the Potency is > 20.6 µM (inactive).

As to `COc1ccc(C(=O)CN2CCOCC2)cc1F`, the Potency is > 20.6 µM (inactive).

On to `COc1ccc(C2SCC(=O)Nc3c2c(=O)[nH]n3C2CCCCCC2)cc1` (stereo not given), for which the Potency was > 20.6 µM (inactive).

On to `CC1(C)[C@@H]2CC[C@]1(C)CN(CCC[N+](C)(C)C)C2`, for which the Potency is > 46 µM (inactive).

As for `CC[C@@]12CCCN3CC[C@@]4(c5ccc(OC)c(O)c5N(C(C)=O)[C@H]4CC1)[C@H]32`, the Potency was > 46 µM (inactive).

As to `O=C1c2ccccc2C(=O)N1Cc1nc2ccccc2c(=O)n1-c1cccnc1`, the Potency was > 20.6 µM (inactive).

On to `CC[C@H](CO)NC(=O)[C@@H]1C=C2c3cccc4[nH]cc(c34)C[C@@H]2N(C)C1`, for which the Potency was > 46 µM (inactive).

In the case of `CNc1ccc2oc(C[C@@H]3O[C@@]4(CC[C@H]3C)O[C@@H]([C@@H](C)C(=O)c3ccc[nH]3)[C@@H](C)C[C@H]4C)nc2c1C(=O)O`, the Potency is > 46 µM (inactive).

With `O=c1[nH]c(=O)n(CCc2ccccc2)c(O)c1C=NCCN1CCNCC1`, the Potency is > 20.6 µM (inactive).

`CC1CN=C(Nc2ccc(N(C)C)cc2)S1` (stereo not given): the Potency is > 20.6 µM (inactive).

Turning to `CC(=O)CC(C)(C)n1c[n+](C)nn1`, the Potency was > 20.6 µM (inactive).

For `CN1C(=O)CN=C(c2ccc(Cl)cc2)c2cc(Cl)ccc21`, the Potency is > 20.6 µM (inactive).

For the molecule `CCCCc1nc(N2CCNCC2)c(C#N)c2c1CSC(C)(C)C2`, the Potency is > 20.6 µM (inactive).

On to `CN[C@@H](C)[C@@H](O)c1ccccc1`, for which the Potency was > 46 µM (inactive).

Regarding `CC(C)C(=O)N1CCN(CCN=Cc2c(O)n(C)c(=O)n(C)c2=O)CC1`, the Potency was > 20.6 µM (inactive).

For `O=c1cccc2n1C[C@@H]1C[C@H]2CN2CCCC[C@H]12`, the Potency was > 46 µM (inactive).

For the molecule `Oc1cc2c(cc1O)[C@H]1c3ccccc3CN[C@H]1CC2`, the Potency is > 46 µM (inactive).

With `O=C1C[C@H]2OCCC=C3CN4CC[C@@]56c7ccccc7N1[C@@H]5[C@H]2[C@H]3C[C@@H]46`, the Potency was > 46 µM (inactive).

`CN1CCc2cc3c(cc2[C@@H]1[C@H]1OC(=O)c2c1ccc1c2OCO1)OCO3`: the Potency was > 46 µM (inactive).

Regarding `CCN1C[C@@]2(COC(=O)c3ccccc3N3C(=O)C[C@H](C)C3=O)CC[C@H](OC)[C@@]34[C@@H]5CC6[C@@H](OC)C[C@@](O)([C@H]5[C@H]6OC)C(O)([C@@H]13)[C@@H](OC)[C@H]24`, the Potency is > 46 µM (inactive).

Turning to `N[C@@H](Cc1cc(O)c(O)cc1O)C(=O)O`, the Potency is > 46 µM (inactive).

Turning to `COc1cc2c(cc1O)-c1c(O)c(OC)cc3c1[C@H](C2)N(C)CC3`, the Potency was > 46 µM (inactive).

Turning to `C=C(C)[C@@H]1CN[C@H](C(=O)O)[C@H]1CC(=O)O`, the Potency was > 46 µM (inactive).

Turning to `O=P(c1ccccc1)(c1ccccc1)N1CCCCC1`, the Potency is > 20.6 µM (inactive).

As to `COc1ccc2c(c1O)-c1c(OC)c(OC)cc3c1[C@@H](C2)N(C)CC3`, the Potency is > 46 µM (inactive).

As for `OC(Cc1ccccc1)(c1ccccc1)C1CN2CCC1CC2` (stereo not given), the Potency is > 20.6 µM (inactive).

In the case of `CCOc1ccccc1-n1c(O)c(C=Nc2ccc(N(CC)CC)cc2)c(=O)[nH]c1=O`, the Potency is > 20.6 µM (inactive).

`COc1ccc(C2SCC(=O)Nc3c2c(=O)[nH]n3C2CCCCC2)cc1` (stereo not given): the Potency is > 20.6 µM (inactive).

Consider `C[C@]1(C(=O)O)[C@@H]2CC[C@@H](O2)[C@@]1(C)C(=O)O`, for which the Potency is > 46 µM (inactive).

`CC[C@]1(O)C(=O)OCc2c1cc1n(c2=O)Cc2cc3ccccc3nc2-1`: the Potency was > 46 µM (inactive).

In the case of `CCCCCCn1c(O)c(C=NCCN2CCCCC2)c(=O)[nH]c1=O`, the Potency was > 20.6 µM (inactive).

For `CCOc1ccc(Cc2c(O)[nH]c(=O)[nH]c2=O)cc1`, the Potency was > 20.6 µM (inactive).

Values taken from PubChem BioAssay (NCATS).
